# In PubChem BioAssay (NCATS):
# Several values for one entry are separate records, joined by “and”; a condition that tells them apart may be missing. Equal values may be shown once. Inconclusive results are not listed. A number with no mark means an inactive call. The call rests on the fitted dose curve; in most records, active means well fitted activation curve with a large enough effect in the signal ratio; inconclusive means small, poorly fitted or top-dose-only effect, or a change in a side signal; inactive means flat fitted curve, though single readings scatter; the % refers to the signal ratio.
# Assay: qHTS assay for small molecule activators of the nuclear factor-kappa B (NF-kB) signaling pathway (AID 651749); further: series mostly up to about 77 µM; % of control where 0% means no effect
# Conditions: NF-kB-bla ME-180 cells, beta-lactamase FRET ratio, 16 h; hits give high values
# From the text: National Center for Advancing Translational Sciences [NCATS] NIH Chemical Genomics Center [NCGC] U.S. Environmental Protection Agency [EPA] National Institutes of Environmental Health Sciences [NIEHS] National Toxicology Program [NTP] Assay Overview: Transcription factors and their stimulated target gene expression play pivotal roles across many cellular processes including responses to environmental stimuli. Proper regulation of associated pathways is critical to maintain cell health and function. Constitutive activation of transcription factor pathways has been implicated in tumors as it may block cellular functions such as apoptosis and lead to invasion and metastasis. One important transcription factor that stimulates gene expression in response to cytokines, UV radiation, and other stimuli is nuclear factor-kappa B (NF-kB). To measure activation of the NF-kB pathway, the NF-kB-bla ME-180 cell line stably expressed beta-lactamase reporter gene under the regulation of a NF-kB response element was obtained from Invitrogen. This assay allows measurement of the NF-kB pathway activity induced by compounds in a ME-180 cell line. This system quantitates NF-kB activity using a FRET-based assay system where beta-lactamase expression disrupts FRET, allowing for fluorescent measurement of activity.
# Assay Protocol Summary: For toxicology screening, 2,000 cells in 5 uL/well were dispensed into black, clear-bottom 1536-well plates using a Multidrop Combi (Thermo Scientific) dispenser. Following transfer of 23 nL compound or DMSO vehicle by a pin tool, the plates were incubated 16 hr at 37C and 5% CO2.
row,Structure (SMILES),activation
1,CCCN(CCC)c1c([N+](=O)[O-])cc(C(F)(F)F)cc1[N+](=O)[O-],-3.66% and -3.44%
2,CC[N+](=O)[O-],1.19%
3,ClP(Cl)(Cl)(Cl)Cl,-0.207%
4,NNC(N)=S,0.227%
5,N#C/C(N)=C(/N)C#N,-1.05%
6,Cl/C=C/CCl,0.574%
7,CN(C)C(=O)Cl,-0.0384%
8,N#CCCC#N,0.61%
9,Oc1cc(Cl)c(Cl)c(Cl)c1,-0.357%
10,COC(=O)c1ccccc1N,-0.425%
11,BrCC(Br)(Br)Br,0.84%
12,Nc1ccc([N+](=O)[O-])cc1[N+](=O)[O-],-1.37%
13,Cc1coc2c1CCC(C)C2 (stereo not given),-0.0074%
14,Cc1ccccc1[N+](=O)[O-],3.11%
15,CCCCCC[N+](=O)[O-],1.69%
16,c1ccc(P(c2ccccc2)c2ccccc2)cc1,-0.914%
17,C=CC(=O)OCCN(C)C,-1.13%
18,ClCCOCOCCCl,-0.753%
19,C/C=C/CC#N,1.19%
20,NC1CCC(CC2CCC(N)CC2)CC1 (stereo not given),-0.779% and -0.659%

row,Structure (SMILES),activation
1,ClC(Cl)Br,-1.16%
2,Nc1cccc(Cl)c1,-1.07%
3,O=[N+]([O-])c1ccccc1CCl,0.905%
4,Cc1cccc(C)c1N,-1.09%
5,C=COC(C)=O,-0.411%
6,C[N+](=O)[O-],-0.658%
7,ClCCBr,0.431%
8,Nc1cc(Cl)ccc1O,-0.288%
9,Nc1ccc(Cl)c(Cl)c1,0.145%
10,Nc1cc(Cl)cc(Cl)c1,0.8%
11,Brc1cccc(-c2ccccc2)c1,-1.09%
12,Brc1ccc(Oc2ccc(Br)cc2Br)c(Br)c1,0.581%
13,C(CCOCC1CO1)COCC1CO1 (stereo not given),0.765%
14,OCCBr,0.0665%
15,CC(=O)CCC(C)=O,0.108%
16,CCC#N,-1.07%
17,CC12CC1(C)C(=O)N(c1cc(Cl)cc(Cl)c1)C2=O (stereo not given),-0.629% and -1.26%
18,CN(C)C(=O)Nc1ccc(Cl)cc1,2.75% and -0.215%
19,[O-][Cl+]O,-0.295%
20,CCCCC(=O)Cl,-1.31%
